This note sets out measurements from ChEMBL document CHEMBL1961873, “Compounds: GSK PKIS; Assays: Nanosyn kinase panel” (2012).

Structures are written as SMILES.

Test [1] concerns the target Protein kinase C gamma type (Homo sapiens) (UniProt P05129). To be noted: at 1 µM.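 Further: each value is an averaged percent inhibition of the enzyme.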
In test [2] the target is T1, Protein kinase C iota type (Homo sapiens) (UniProt P41743).
T1 sequence (whole entry): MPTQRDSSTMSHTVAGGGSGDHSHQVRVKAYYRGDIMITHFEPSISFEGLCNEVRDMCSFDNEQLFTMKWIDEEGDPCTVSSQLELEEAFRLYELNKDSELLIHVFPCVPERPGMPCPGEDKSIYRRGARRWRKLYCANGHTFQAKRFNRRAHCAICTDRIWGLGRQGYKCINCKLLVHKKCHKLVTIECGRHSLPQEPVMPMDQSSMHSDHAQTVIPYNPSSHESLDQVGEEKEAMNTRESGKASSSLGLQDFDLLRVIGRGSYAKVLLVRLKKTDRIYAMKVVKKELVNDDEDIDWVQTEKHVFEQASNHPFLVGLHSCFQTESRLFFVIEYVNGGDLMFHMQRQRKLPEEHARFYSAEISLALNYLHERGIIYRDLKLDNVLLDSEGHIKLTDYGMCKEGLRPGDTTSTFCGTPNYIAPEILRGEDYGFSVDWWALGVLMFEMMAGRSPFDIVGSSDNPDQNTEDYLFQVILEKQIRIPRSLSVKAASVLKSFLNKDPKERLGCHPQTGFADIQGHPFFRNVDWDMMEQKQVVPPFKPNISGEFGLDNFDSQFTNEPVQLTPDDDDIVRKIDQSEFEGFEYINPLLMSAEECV
To be noted: at 0.1 µM.

Test [3] addresses T1, Protein kinase C iota type (Homo sapiens). To be noted: at 1 µM.
Test [4] concerns the target Protein kinase C theta type (Homo sapiens) (UniProt Q04759). The note with it: at 0.1 µM.
For test [5] the target is unchanged. To be noted: at 1 µM.
In test [6] the target is Protein kinase C beta type (Homo sapiens) (UniProt P05771). The note with it: at 0.1 µM.
Test [7] shares this target. To be noted: at 1 µM.
The target in test [8] is T2, Serine/threonine-protein kinase D1 (Homo sapiens) (UniProt Q15139).
T2 sequence (whole entry): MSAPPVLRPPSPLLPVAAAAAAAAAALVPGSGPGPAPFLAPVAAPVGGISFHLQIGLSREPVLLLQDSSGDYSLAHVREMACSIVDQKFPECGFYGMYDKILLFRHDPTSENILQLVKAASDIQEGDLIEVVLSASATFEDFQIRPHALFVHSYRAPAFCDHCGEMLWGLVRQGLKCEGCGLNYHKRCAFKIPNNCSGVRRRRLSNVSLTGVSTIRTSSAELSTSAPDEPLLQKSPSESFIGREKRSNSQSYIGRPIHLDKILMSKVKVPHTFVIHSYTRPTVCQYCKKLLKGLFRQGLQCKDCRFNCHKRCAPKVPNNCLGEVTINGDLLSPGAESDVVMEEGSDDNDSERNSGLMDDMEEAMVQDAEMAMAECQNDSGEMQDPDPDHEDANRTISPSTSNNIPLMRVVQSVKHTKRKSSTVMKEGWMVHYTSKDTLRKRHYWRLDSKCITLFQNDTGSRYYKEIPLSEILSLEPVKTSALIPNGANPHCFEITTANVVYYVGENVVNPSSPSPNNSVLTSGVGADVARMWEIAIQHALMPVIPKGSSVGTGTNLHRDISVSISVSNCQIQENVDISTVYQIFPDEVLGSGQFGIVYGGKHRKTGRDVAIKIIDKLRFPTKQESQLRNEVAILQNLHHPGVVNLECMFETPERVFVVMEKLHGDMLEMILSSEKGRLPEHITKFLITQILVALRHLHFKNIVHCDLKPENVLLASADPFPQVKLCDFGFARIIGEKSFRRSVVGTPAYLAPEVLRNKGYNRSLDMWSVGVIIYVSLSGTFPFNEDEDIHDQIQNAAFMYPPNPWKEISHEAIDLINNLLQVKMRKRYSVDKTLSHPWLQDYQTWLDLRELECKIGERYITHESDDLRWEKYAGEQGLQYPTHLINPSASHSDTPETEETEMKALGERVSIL
To be noted: at 0.1 µM.

Test [9] deals with T2, Serine/threonine-protein kinase D1 (Homo sapiens). To be noted: at 1 µM.
The target of test [10] is T3, Serine/threonine-protein kinase D2 (Homo sapiens) (UniProt Q9BZL6).
T3 sequence (whole entry): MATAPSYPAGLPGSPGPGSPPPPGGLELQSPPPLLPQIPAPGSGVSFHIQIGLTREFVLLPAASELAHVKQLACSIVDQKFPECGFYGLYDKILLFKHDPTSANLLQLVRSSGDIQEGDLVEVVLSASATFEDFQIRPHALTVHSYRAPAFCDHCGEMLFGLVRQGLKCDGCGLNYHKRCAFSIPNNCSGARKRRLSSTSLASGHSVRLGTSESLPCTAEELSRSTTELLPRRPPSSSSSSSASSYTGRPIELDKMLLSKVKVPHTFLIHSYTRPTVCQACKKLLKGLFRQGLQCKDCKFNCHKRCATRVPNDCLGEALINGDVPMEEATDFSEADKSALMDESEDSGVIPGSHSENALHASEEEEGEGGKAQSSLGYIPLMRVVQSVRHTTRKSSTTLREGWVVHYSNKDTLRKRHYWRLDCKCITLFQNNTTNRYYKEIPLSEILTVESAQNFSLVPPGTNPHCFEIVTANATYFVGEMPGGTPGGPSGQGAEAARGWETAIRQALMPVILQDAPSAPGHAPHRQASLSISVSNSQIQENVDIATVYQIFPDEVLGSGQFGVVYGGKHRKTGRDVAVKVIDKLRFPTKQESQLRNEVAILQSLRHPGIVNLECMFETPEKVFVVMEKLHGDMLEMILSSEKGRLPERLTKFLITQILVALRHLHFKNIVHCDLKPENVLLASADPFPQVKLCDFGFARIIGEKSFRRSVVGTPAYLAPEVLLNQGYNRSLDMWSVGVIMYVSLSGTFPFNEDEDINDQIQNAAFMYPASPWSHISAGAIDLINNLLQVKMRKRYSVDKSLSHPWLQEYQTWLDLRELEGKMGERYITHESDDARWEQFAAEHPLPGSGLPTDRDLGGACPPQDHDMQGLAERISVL
To be noted: at 0.1 µM.

Test [11] addresses T3, Serine/threonine-protein kinase D2 (Homo sapiens). The note with it: at 1 µM.
Test [12] deals with T4, Serine/threonine-protein kinase D3 (Homo sapiens) (UniProt O94806).
T4 sequence (whole entry): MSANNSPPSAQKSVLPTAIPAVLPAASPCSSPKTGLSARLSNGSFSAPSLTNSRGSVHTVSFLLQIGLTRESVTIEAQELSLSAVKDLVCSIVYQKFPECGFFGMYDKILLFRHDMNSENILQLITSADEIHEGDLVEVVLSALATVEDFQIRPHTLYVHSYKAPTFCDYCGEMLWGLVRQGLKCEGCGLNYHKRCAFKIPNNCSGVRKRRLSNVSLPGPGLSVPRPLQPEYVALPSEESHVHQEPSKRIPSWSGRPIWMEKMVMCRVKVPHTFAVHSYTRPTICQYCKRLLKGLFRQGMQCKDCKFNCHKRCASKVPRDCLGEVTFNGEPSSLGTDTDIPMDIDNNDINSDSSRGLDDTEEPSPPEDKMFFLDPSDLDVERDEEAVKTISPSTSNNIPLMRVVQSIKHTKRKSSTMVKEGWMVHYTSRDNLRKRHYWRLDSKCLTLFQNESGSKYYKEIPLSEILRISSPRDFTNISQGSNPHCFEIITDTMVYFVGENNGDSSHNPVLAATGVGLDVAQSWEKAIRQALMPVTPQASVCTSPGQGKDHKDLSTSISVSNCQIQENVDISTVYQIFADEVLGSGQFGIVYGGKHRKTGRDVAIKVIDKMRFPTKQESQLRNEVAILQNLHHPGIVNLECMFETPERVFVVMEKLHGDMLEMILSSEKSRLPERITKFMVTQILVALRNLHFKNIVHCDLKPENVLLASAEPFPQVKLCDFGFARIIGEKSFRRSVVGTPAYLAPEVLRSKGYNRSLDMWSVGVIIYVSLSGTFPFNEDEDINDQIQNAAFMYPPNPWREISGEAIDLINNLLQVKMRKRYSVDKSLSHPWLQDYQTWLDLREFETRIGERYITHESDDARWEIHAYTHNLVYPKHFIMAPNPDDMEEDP
The note with it: at 0.1 µM.

Test [13] has as its target T4, Serine/threonine-protein kinase D3 (Homo sapiens). The note with it: at 1 µM.
Test [14] has as its target T5, cGMP-dependent protein kinase 1 (Homo sapiens) (UniProt Q13976).
T5 sequence (whole entry): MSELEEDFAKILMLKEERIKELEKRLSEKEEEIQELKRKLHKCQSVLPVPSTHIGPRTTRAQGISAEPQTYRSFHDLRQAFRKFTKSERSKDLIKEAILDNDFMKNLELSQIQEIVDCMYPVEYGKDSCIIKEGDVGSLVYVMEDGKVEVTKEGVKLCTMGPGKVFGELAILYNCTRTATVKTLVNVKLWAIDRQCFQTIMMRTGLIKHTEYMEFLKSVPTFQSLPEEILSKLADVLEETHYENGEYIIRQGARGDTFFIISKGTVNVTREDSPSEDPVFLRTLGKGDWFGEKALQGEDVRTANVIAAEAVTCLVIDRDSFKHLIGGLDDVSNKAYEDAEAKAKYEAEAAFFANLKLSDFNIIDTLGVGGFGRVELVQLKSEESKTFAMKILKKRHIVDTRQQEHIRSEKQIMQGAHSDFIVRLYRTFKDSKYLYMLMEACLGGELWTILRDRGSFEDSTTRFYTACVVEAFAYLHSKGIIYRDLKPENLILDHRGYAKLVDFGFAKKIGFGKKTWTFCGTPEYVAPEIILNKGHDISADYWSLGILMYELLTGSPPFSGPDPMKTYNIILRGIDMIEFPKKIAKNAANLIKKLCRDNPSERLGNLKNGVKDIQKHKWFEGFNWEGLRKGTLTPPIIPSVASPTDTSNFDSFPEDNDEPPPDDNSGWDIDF
The note with it: at 0.1 µM.

Test [15] has as its target T5, cGMP-dependent protein kinase 1 (Homo sapiens). To be noted: at 1 µM.
In test [16] the target is T6, cGMP-dependent protein kinase 2 (Homo sapiens) (UniProt Q13237).
T6 sequence (whole entry): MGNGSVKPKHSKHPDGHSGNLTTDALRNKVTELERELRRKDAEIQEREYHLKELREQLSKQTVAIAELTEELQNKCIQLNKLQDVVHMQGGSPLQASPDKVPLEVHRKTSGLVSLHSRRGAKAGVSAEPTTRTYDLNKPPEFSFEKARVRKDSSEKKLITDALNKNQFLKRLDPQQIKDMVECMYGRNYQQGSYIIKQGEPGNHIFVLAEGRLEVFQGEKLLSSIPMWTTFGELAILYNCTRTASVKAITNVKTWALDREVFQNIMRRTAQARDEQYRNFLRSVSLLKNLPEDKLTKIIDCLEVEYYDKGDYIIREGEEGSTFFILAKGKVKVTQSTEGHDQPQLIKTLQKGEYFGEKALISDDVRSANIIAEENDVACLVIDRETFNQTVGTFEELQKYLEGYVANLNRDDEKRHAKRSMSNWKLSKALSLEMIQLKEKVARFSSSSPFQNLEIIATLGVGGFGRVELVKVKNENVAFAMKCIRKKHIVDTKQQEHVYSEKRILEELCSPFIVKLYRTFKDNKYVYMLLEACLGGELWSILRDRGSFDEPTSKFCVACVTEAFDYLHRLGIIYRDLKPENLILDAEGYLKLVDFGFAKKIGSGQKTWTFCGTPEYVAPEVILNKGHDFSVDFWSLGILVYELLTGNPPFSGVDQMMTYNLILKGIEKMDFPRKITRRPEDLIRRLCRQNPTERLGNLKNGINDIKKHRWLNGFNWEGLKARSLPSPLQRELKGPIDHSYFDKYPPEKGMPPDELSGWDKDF
To be noted: at 0.1 µM.

The target in test [17] is T6, cGMP-dependent protein kinase 2 (Homo sapiens). To be noted: at 1 µM.
Test [18] addresses T7, cAMP-dependent protein kinase catalytic subunit PRKX (Homo sapiens) (UniProt P51817).
T7 sequence (whole entry): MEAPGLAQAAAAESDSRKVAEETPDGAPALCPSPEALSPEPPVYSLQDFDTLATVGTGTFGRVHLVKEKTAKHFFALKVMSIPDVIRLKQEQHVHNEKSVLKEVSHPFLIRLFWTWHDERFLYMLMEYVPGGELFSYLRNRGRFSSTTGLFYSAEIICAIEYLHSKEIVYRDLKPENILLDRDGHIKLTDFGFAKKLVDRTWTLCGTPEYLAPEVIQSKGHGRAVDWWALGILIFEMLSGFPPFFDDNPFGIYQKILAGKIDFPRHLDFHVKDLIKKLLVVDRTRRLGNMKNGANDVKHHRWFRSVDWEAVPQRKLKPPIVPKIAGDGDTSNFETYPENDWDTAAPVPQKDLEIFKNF
To be noted: at 0.1 µM.

Test [19] has as its target T7, cAMP-dependent protein kinase catalytic subunit PRKX (Homo sapiens). The note with it: at 1 µM.
The target in test [20] is Rho-associated protein kinase 1 (Homo sapiens) (UniProt Q13464). To be noted: at 0.1 µM.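 Further: values are mean percent inhibition of ROCK1.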
Chain of Rho-associated protein kinase 1 (Homo sapiens) (Q13464 2-1354 limits assumed): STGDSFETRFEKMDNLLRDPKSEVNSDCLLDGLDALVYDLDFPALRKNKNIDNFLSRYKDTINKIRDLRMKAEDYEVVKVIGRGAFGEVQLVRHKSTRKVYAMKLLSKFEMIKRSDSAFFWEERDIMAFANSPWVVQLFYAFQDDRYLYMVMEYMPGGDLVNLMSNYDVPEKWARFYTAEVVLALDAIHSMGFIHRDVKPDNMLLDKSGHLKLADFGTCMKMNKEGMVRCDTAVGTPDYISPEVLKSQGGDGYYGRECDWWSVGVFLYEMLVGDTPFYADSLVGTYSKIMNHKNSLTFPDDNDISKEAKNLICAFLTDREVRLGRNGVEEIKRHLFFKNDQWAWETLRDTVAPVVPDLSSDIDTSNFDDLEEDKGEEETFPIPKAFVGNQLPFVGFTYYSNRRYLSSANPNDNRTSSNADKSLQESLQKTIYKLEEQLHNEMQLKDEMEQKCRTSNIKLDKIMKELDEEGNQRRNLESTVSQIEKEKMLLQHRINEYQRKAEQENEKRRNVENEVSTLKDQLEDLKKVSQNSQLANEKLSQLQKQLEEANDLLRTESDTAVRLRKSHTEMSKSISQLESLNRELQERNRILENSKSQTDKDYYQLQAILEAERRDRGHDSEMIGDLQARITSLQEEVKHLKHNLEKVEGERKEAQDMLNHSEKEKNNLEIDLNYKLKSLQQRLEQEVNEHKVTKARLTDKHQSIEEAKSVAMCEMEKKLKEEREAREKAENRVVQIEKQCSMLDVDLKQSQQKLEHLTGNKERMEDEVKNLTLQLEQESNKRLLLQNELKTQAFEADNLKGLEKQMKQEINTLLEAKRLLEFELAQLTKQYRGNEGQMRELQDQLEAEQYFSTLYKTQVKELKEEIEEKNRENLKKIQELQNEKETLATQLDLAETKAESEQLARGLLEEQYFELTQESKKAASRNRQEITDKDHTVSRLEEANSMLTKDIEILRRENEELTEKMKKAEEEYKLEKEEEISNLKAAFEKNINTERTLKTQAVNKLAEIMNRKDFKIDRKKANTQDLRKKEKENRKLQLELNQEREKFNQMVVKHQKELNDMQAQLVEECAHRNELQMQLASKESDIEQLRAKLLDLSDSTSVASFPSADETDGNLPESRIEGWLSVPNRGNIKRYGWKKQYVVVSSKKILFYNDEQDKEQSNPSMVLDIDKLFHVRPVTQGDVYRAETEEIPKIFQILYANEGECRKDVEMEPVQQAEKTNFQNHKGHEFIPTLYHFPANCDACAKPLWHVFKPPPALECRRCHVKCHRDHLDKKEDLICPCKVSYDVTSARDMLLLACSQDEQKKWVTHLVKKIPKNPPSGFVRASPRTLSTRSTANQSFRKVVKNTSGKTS

Chain of Protein kinase C theta type (Homo sapiens) (Q04759 whole entry, looked up): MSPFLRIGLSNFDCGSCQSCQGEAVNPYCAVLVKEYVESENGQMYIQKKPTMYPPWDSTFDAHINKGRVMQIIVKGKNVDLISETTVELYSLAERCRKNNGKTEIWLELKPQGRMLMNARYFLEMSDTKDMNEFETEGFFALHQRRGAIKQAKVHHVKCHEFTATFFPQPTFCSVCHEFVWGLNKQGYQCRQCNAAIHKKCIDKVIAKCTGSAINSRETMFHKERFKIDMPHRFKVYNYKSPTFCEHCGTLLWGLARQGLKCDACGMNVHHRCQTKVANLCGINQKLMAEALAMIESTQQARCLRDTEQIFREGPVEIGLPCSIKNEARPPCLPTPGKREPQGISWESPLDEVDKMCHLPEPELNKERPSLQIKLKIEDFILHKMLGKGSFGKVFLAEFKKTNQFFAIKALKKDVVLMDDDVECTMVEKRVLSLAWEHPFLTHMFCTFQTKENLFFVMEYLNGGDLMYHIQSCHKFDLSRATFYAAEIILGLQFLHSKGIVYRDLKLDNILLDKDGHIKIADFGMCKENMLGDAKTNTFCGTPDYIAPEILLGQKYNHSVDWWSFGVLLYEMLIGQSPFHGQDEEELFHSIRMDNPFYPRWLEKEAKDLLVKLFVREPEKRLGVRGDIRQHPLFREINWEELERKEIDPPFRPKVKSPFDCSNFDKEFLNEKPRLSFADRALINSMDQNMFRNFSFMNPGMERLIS
Chain of Protein kinase C beta type (Homo sapiens) (P05771 2-671 limits assumed): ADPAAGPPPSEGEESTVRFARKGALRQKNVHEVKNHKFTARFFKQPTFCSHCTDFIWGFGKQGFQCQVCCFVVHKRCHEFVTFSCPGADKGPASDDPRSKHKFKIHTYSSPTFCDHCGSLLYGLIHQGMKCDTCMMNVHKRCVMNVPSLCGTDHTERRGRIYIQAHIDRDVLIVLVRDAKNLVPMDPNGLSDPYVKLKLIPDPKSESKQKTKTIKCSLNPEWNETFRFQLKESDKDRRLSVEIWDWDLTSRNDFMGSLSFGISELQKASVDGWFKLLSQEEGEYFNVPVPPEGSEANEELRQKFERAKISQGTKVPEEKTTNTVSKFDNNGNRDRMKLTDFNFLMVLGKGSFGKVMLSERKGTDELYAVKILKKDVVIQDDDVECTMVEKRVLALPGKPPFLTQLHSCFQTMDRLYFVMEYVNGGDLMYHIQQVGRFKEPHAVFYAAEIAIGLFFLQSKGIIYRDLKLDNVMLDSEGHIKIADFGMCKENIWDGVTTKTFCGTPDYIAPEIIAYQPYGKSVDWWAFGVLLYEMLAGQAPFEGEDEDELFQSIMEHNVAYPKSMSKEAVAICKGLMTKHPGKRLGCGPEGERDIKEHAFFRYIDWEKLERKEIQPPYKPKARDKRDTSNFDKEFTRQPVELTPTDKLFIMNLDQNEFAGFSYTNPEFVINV

Usually inhibition stands for the relative decrease from the control value, in per cent. For `COC(=O)Nc1nc2ccc(Sc3ccc(NC(=O)Nc4cc(C(F)(F)F)ccc4F)cc3)cc2[nH]1`, the inhibition in test [1] is 4.57%; in [2], -0.54%; in test [3], 0.22%; in test [4] it was 0.15%; in test [5] it was 0.22%; in [6], 0.31%. Moreover, the inhibition is 0.4% in [7]; 0.94% in [8]; 0.37% in [9]; -0.22% in test [10]; 0.52% in test [11]; 1.06% in test [12]. For the same molecule, the inhibition in [13] was 0.51%; in test [14], 0.91%; in test [15], 1.52%; in test [16] it was -0.08%; in [17] it was 0.57%; in test [18] it was 0.23%. Further, the figures for the inhibition in test [19] and in test [20] were -1.11% and -0.63%, respectively.
On to `COc1cc2ncn(-c3cc(OCCc4ccccc4)c(C(N)=O)s3)c2cc1OC`, for which the inhibition is 1.47% in test [1]; 1.14% in [2]; 1.71% in [3]; 0.51% in test [4]; -0.63% in [5]; 0.9% in test [6]. In addition, the inhibition in test [7] amounted to 1.22%; in [8], 2.65%; in test [9], 5.06%; in test [10], 3.79%; in [11] it was 4.84%; in test [12], 3.76%. For the same molecule, the inhibition was 4.36% in [13]; 2.33% in test [14]; 4.13% in test [15]; 1.3% in [16]; 2.13% in [17]; 0.24% in test [18]. Moreover, the inhibition was -4.15% in test [19] and 0.26% in test [20].
